Experimental data from PubChem BioAssay (NCATS).
“And” between values parts separate entries of the source, which are not always exact repeats. Equal entries are not always repeated. Results filed as inconclusive are left out. The source made the active and inactive calls. Unless noted, the call rests on the fitted dose curve; in most records, active means well fitted curve in the direction sought with a large enough effect; inconclusive means small, poorly fitted or top-dose-only effect, or another doubt; inactive means no such curve, though single readings can be large; an effect the other way counts as inactive or inconclusive.

How the values were obtained:
[1] = AP1 Signaling Pathway (AID 357; active means well fitted curve in either direction with a large enough effect, not every such curve was filed as active;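 further: ME-180 reporter cells stimulated with EGF at its EC50 level; on the % scale 0 is the no-effect control and ±100 the full control effect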); conditions: ME-180 (cervical carcinoma) AP-1-bla reporter, EGF-induced, beta-lactamase ratio, 5 h; at 17.2 µM (top of the series) unless noted
Outline: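 Beta-lactamase reporter under AP-1 response element, ME-180 background. Stimulus: EC50 EGF. Compound exposure 5 h, 37 °C. Detection: CCF4, 2.5 h RT, 460/530 nm. Values: AC50 from titration.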

[2] = target: Glucocorticoid receptor (Homo sapiens) (UniProt P04150); test: GR-GFP Redistribution (AID 450;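 active means compounds whose dose series gives a full or clear partial fitted curve of increased nuclear translocation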; further: potency means the concentration at half of the fitted maximal effect); conditions: U2OS GR-GFP nuclear translocation, laser cytometry, 2 h
Glucocorticoid receptor (Homo sapiens), sequence (P04150 whole entry, looked up, the tested form may be a part): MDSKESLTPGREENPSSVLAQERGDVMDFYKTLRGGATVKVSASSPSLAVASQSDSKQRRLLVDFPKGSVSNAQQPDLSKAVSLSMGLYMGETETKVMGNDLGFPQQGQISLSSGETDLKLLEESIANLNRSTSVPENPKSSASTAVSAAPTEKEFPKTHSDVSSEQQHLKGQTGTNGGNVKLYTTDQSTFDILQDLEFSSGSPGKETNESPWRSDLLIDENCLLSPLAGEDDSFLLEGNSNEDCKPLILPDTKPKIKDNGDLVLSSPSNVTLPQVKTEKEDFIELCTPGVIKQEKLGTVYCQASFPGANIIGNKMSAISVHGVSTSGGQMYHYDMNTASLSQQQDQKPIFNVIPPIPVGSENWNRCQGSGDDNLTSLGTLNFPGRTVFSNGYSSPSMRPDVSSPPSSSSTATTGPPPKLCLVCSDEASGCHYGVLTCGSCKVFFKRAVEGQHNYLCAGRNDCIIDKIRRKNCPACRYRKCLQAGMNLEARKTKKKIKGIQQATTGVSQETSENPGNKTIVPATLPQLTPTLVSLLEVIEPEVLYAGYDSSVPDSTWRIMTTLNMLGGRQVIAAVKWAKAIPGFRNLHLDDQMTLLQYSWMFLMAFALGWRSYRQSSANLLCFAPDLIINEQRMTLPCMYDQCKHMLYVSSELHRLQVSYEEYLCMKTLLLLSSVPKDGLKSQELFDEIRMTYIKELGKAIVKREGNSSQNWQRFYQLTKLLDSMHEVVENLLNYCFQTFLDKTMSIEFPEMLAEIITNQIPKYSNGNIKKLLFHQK

[3] = target: Glucocorticoid receptor (Homo sapiens) (UniProt P04150); test: GR-EFC Redistribution (AID 451; calls by dose curve; further: potency means the concentration at half of the fitted maximal effect); conditions: CHO-K1 GR-EFC translocation, beta-gal luminescence, 2 h
Outline: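 CHO-K1 cells expressing nuclear EA and GR-ED fragments of b-gal; compounds titrated up to 46 uM final, 2 h at 37 C. GR nuclear translocation read as complemented b-gal luminescence after 1 h RT detection.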

[4] = target: Mitogen-activated protein kinase 10 (Mus musculus) (UniProt Q61831); test: JNK3 AlphaScreen Assay (AID 530; active means well fitted curve in either direction with a large enough effect, not every such curve was filed as active;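 further: kinase came from lysate of stimulated human HepG2 cells; signal reports phosphorylation of biotinylated GST-cJun 1-79 at Ser73 with 10 µM ATP; on the % scale 0 is the no-effect control and ±100 the full control effect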)
Outline: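 Activity was read by AlphaScreen after JNK3-containing HepG2 lysate (cytokine pre-activated) phosphorylated biotinylated GST-cJun with 10 uM ATP at room temperature. Phospho-Ser73 cJun antibody with Protein-A acceptor beads provided detection.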

[5] = target: 3',5'-cyclic-AMP phosphodiesterase 4B (Homo sapiens) (UniProt Q07343); test: qHTS Assay for Inhibitors of PDE-IV (AID 607; active means well fitted activation curve with a large enough effect in the main read-out, with a control signal flat, not every such curve was filed as active; further: % of control where 0% means no effect)
3',5'-cyclic-AMP phosphodiesterase 4B (Homo sapiens), sequence (Q07343 whole entry, looked up): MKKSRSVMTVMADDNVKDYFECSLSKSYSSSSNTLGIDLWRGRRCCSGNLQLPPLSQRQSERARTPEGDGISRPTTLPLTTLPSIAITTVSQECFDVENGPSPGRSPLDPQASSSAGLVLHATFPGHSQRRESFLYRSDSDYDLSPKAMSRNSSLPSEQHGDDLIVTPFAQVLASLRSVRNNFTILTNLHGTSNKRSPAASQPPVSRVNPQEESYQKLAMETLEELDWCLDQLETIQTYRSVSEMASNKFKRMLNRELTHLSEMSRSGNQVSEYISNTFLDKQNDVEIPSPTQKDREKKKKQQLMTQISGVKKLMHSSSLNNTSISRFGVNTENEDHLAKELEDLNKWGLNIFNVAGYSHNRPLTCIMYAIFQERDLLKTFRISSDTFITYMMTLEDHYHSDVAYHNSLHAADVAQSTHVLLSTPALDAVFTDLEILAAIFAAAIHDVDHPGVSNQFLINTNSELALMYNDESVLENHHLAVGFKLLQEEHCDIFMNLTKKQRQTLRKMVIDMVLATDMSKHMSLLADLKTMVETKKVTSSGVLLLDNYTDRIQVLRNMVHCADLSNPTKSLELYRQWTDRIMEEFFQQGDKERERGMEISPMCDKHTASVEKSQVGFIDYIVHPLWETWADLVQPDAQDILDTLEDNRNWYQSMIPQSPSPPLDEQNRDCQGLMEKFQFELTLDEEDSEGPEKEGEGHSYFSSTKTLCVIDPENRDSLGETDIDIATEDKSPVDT
Outline: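 The readout is membrane depolarisation from a cAMP-sensing CNG channel, detected with a potential dye at ex 535/em 590. Cells were HEK293-derived (endogenous PDE-IV) at 1000 cells/well, titrated up to 22.9 uM final.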

[6] = target: Cytochrome P450 2C19 (Homo sapiens) (UniProt P33261); test: qHTS Assay for Inhibitors and Substrates of Cytochrome P450 2C19 (AID 899); further: nearly all actives have a fitted effect of over 60% in size; further: potency means the concentration at half of the fitted maximal effect
Cytochrome P450 2C19 (Homo sapiens), sequence (P33261 whole entry, looked up): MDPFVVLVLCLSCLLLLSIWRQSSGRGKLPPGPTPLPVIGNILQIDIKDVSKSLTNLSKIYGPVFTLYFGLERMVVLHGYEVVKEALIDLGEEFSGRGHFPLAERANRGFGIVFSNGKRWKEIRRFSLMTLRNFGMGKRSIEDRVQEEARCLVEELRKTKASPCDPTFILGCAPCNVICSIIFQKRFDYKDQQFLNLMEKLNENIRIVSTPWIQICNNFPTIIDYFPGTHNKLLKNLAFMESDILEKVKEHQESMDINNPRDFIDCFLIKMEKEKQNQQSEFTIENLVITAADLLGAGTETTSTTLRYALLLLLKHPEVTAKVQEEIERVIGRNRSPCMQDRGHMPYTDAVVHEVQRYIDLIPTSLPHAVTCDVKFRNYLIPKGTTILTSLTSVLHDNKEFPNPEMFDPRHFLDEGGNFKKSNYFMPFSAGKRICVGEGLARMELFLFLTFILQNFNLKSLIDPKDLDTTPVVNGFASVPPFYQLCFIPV
Outline: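 Luminescent read-out of luciferin formed from Luciferin-H EGE (10uM, equal to KM). Enzyme 5nM in 50mM KPO4; compound added, 10 min at 37C, then NADPH regenerating system for 60 min at 37C. Full inhibition defined by 57uM ketoconazole.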

[7] = target: Cytochrome P450 1A2 (Homo sapiens) (UniProt P05177); test: p450-cyp1a2 (AID 410; calls by dose curve; further: potency means the concentration at half of the fitted maximal effect;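 on activity change, negative = inhibition: -100% = full effect of reference inhibitor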)
Cytochrome P450 1A2 (Homo sapiens), sequence (P05177 whole entry, looked up): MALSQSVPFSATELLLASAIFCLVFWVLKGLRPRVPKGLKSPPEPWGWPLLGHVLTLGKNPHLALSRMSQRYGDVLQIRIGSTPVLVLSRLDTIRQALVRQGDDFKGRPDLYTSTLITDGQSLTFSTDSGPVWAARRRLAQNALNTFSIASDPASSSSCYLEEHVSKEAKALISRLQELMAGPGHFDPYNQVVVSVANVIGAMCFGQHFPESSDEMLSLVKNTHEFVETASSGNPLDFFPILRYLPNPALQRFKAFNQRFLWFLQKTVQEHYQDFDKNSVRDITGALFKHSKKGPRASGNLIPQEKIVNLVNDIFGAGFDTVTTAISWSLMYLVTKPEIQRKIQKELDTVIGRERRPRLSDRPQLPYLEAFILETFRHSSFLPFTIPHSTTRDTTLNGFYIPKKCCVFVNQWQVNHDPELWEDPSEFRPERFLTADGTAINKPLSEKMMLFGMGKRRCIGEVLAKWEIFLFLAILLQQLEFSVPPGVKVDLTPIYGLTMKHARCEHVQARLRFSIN
Outline: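 O-Demethylation of luciferin 6' methyl ether by human CYP1A2 is monitored as luciferase luminescence. Substrate sits at Km (100uM); enzyme is 20nM. Values are scaled to 57 uM furafylline as maximal inhibition.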

[8] = target: Cytochrome P450 2D6 (Homo sapiens) (UniProt P10635); test: qHTS Assay for Inhibitors and Substrates of Cytochrome P450 2D6 (AID 891); further: nearly all actives have a fitted effect of over 60% in size; further: potency means the concentration at half of the fitted maximal effect;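 on activity change, negative = inhibition: luciferin methyl ether substrate demethylated by CYP2D6 with NADPH regeneration; on the % scale 0 is the no-effect control and ±100 the full control effect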
Cytochrome P450 2D6 (Homo sapiens), sequence (P10635 whole entry, looked up): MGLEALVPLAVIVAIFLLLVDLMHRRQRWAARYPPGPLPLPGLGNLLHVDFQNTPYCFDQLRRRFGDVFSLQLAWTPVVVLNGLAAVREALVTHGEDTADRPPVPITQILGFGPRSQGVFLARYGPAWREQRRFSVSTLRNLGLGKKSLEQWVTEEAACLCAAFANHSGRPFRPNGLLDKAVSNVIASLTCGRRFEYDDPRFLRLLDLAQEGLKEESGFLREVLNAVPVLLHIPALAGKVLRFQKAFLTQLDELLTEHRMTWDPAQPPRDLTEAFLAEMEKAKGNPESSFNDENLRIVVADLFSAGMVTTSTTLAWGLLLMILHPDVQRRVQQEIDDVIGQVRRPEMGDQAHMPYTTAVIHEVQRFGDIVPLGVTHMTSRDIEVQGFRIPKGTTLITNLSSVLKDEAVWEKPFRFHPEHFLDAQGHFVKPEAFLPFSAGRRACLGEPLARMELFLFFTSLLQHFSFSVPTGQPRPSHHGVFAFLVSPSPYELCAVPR
Outline: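 Luminescent read-out of luciferin formed by 5 nM human CYP2D6 demethylating 30 uM Luciferin-ME EGE (Km level) over 60 min at room temperature after NADPH regeneration addition. Data normalized to full inhibition by 1.43 uM quinidine.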

[9] = target: Cytochrome P450 3A4 (Homo sapiens) (UniProt P08684); test: qHTS Assay for Inhibitors and Substrates of Cytochrome P450 3A4 (AID 884); further: nearly all actives have a fitted effect of over 50% in size; further: potency means the concentration at half of the fitted maximal effect; on activity change, negative = inhibition: on the % scale 0 is the no-effect control and ±100 the full control effect
Cytochrome P450 3A4 (Homo sapiens), sequence (P08684 whole entry, looked up): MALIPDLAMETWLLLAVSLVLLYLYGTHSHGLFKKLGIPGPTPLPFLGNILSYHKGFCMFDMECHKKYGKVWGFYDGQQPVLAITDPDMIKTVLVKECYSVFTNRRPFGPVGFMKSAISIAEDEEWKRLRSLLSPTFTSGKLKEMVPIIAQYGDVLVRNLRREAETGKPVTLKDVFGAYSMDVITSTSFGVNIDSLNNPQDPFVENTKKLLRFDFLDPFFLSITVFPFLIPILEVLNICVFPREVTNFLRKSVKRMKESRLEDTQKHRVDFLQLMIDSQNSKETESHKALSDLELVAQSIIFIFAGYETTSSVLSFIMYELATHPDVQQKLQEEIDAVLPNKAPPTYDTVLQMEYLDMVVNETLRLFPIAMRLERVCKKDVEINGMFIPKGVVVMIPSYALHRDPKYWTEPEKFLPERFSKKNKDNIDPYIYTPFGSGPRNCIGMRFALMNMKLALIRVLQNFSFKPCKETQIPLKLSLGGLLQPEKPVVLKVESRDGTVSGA
Outline: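 Luminescent readout of luciferin produced by CYP3A4 (20 nM) dealkylation of Luciferin-PPXE, 25 uM (its KM). NADPH-driven reaction ran 60 min at RT after 10 min compound preincubation; data scaled to 57 uM ketoconazole as 100% inhibition.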

[10] = Cell Viability - BJ (AID 421; calls by dose curve;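 further: potency means the concentration at half of the fitted maximal effect; cells exposed to compound for 40 hours at 37 °C before readout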); conditions: BJ fibroblast viability, qHTS
Outline: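 Cytotoxicity in human BJ foreskin fibroblasts is scored as loss of cellular ATP after a 40-hour exposure, measured by luciferase luminescence. Controls are DMSO and 100 uM tamoxifen.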

[11] = Cell Viability - Jurkat (AID 426;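 active means dose-dependent loss of cell ATP signal giving a full or clear fitted curve, ranked by lower potency value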;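 further: potency means the concentration at half of the fitted maximal effect; cells exposed to compound for 40 hours at 37 °C before ATP read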); conditions: qHTS
Outline: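 Cells of the human T-cell leukemia line Jurkat (E6-1) are seeded at 5000 per well, treated with compound across a concentration range for 40 hours at 37 °C, then lysed with CellTiter-Glo; luminescence reports ATP.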

[12] = Cell Viability - MRC5 (AID 434; calls by dose curve;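 further: potency means the concentration at half of the fitted maximal effect; potency reflects cytotoxicity seen as loss of intracellular ATP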); conditions: MRC5 lung fibroblast viability, qHTS
Outline: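 ATP luminescence read-out (CellTiter-Glo, 20 min RT) after 40 hr, 37 °C compound exposure of 1500 MRC5 cells/well. Data normalized to DMSO (basal) and 100 uM tamoxifen (100% inhibition); AC50 from standard Hill equation.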

[13] = Cell Viability - SK-N-SH (AID 435; calls by dose curve;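 further: potency means the concentration at half of the fitted maximal effect; compound exposure lasted 40 h at 37 °C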); conditions: SK-N-SH neuroblastoma cell viability qHTS
Outline: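 CellTiter-Glo ATP luminescence, 20 min RT read; cells pre-plated 5 hr, compound 40 hr at 37 °C, 1500 cells/well, complete medium. Normalized DMSO = 0, 100 uM tamoxifen = 100% inhibition; Hill-fit AC50.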

[14] = qHTS assay for environmental chemicals that activate the Aryl hydrocarbon Receptor (AhR) signaling pathway (AID 651777); conditions: 1A2-DRE human hepatoma cells, luciferase, 24 h; activation: stronger effect = higher value; further: % of control where 0% means no effect; nearly all actives have a fitted effect of over 15% in size
Outline: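 Induction of CYP1A2 transcription through AhR is detected by luciferase in 1A2-DRE hepatoma cells. Compounds or DMSO act for 24 hr at 37 C before a 30 min One-Glo step at room temperature.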

[15] = Cell Viability - Renal Proximal Tubule (AID 545); conditions: renal proximal tubule cells viability; activity change, negative = cytotoxicity: at 91.7 µM (top of the series) unless noted;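 further: 0% = DMSO only and -100% = 100 µM tamoxifen; nearly all actives have a fitted effect of over 40% in size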
Outline: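 Rat kidney proximal tubule cells, freshly isolated; 1000 cells/well, 5 hr settle, compound 40 hr 37 °C. CellTiter-Glo 20 min RT, luminescence read. AC50 by standard Hill fit.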

[16] = Cell Viability - Mesenchymal (AID 546); conditions: mesenchymal cells viability, qHTS; activity change, negative = cytotoxicity: at 91.7 µM (top of the series);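 further: cells exposed to compound for 40 hours before reading; 0% = DMSO only and -100% = 100 µM tamoxifen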
Outline: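 Human renal mesenchymal cells (glomerulus-derived), 1000 cells/well, 5 hr 37 °C pre-incubation; compound 40 hr, 37 °C; CellTiter-Glo, 20 min RT; luminescence; AC50 via Hill equation.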

[17] = Cellular Toxicity (caspase-3) HUV-EC-C (AID 656);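 further: 0% = DMSO basal and 100% = 100 µM tamoxifen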
Outline: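 Luminescent caspase-3/7 activation (aminoluciferin substrate cleavage) in HUV-EC-C cells after 16 hr compound exposure, 37°C. Signal normalized to DMSO basal and 100 uM tamoxifen as 100%; AC50 from concentration-response fitted with the Hill equation.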

[18] = Cellular Toxicity (caspase-3) N2a (AID 665);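 further: compound exposure lasted 16 h at 37 °C before readout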
Outline: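 Caspase-3/7 activation, measured as increased luminescence from aminoluciferin release, is quantified in mouse N2a cells exposed to compounds for 16 h. Values are normalized to DMSO and 10 uM staurosporine, with AC50 derived by Hill modelling.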

[19] = Cell Viability - LYMP1-003 - Assay at 24 hr (AID 963);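 further: plate controls were DMSO only for no effect and tetraoctylammonium bromide positive control for full effect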
Outline: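 Cytotoxicity is scored as a concentration-dependent fall in ATP-linked luciferase signal in human lymphoblastoid LYMP1-003 cells treated 24 hr at 37 C in complete culture medium.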

[20] = Cell Viability - LYMP2-003 (AID 965);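 further: cells exposed to compounds for 24 h before reading; nearly all actives have a fitted effect of over 50% in size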; further: potency means the concentration at half of the fitted maximal effect;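 on activity change, negative = cytotoxicity: 0% = DMSO only and full effect = 92 µM tetraoctylammonium bromide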
Outline: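 CellTiter-Glo luminescence (cellular ATP) after 24 h compound exposure at 37 C in complete medium; 2500 cells/well, 5 h settling beforehand. Concentration-response fitted to standard Hill equation for AC50. Tetraoctylammonium bromide served as positive control.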

O=C(COc1ccc2ccccc2c1)N1CCN(C2CCN(Cc3ccccc3)CC2)CC1
inactive: activity change, negative = inhibition [1] 9.29% | Potency [2] > 20.6 µM

C=C(C)[C@H]1Cc2c(ccc3c2O[C@H]2COc4cc(OC)c(OC)cc4[C@@H]2C3=O)O1
inactive: activity change, negative = inhibition [1] 7.51% [at 38 µM] | Potency [2] > 46 µM | Potency [3] > 46 µM | outcome [4] | outcome [5]
active: Potency [6] 2.51 µM

COc1ccc(OC)c([C@@H](O)[C@H](C)NC(C)(C)C)c1
inactive: activity change, negative = inhibition [1] 8.72% | Potency [2] > 20.6 µM

Cc1c(N=Cc2c(O)n(Cc3ccco3)c(=O)[nH]c2=O)c(=O)n(-c2ccccc2)n1C
inactive: activity change, negative = inhibition [1] -3.26% | Potency [2] > 20.6 µM

CCOc1ccccc1-n1c(O)c(C=Nc2ccc(N(CC)CC)cc2)c(=O)[nH]c1=O
inactive: activity change, negative = inhibition [1] 3.1% | Potency [2] > 20.6 µM

C[C@H]1CC[C@]2(NC1)O[C@@H]1C[C@@H]3[C@@H]4CC=C5C[C@H](O)CC[C@@]5(C)[C@H]4CC[C@@]3(C)[C@H]1[C@@H]2C
inactive: Potency [7] | Potency [2] > 46 µM | Potency [3] > 46 µM | outcome [4] | Potency [8] | Potency [6]

O=C(CCCN1CCC2(CC1)C(=O)N(CCc1ccc(N=C=S)cc1)CN2c1ccccc1)c1ccc(F)cc1
active: Potency [6] 3.16 µM
inactive: activity change, negative = inhibition [1] -2.99% [at 38 µM] | Potency [2] > 46 µM | Potency [3] > 46 µM | outcome [4] | outcome [5]

CCCN1CCC[C@H](c2cccc(C#N)c2)C1
inactive: activity change, negative = inhibition [1] 7.99% [at 38 µM] | Potency [3] > 46 µM | outcome [4] | outcome [5]

CC1(C)CC(=O)C(C=NCCN2CCN(C(=O)Cc3ccc(F)cc3)CC2)=C(O)C1
inactive: activity change, negative = inhibition [1] -0.912% | Potency [2] > 20.6 µM

CC(C)[C@]1(NC(=O)[C@H]2C=C3c4cccc5[nH]cc(c45)C[C@H]3N(C)C2)O[C@@]2(O)[C@H]3CCCN3C(=O)[C@H](Cc3ccccc3)N2C1=O
active: Potency [7] 31.6 µM | Potency [6] 2 µM
inactive: Potency [2] > 46 µM | Potency [3] > 46 µM | Potency [8]

NCC[Se][Se]CCN
inactive: activity change, negative = inhibition [1] 19.7% [at 7.69 µM] | Potency [2] > 46 µM | Potency [3] > 9.22 µM | activity change, negative = inhibition [4] -20.9% [at 11.4 µM] | outcome [5]

C[C@@H](Cc1cccc(C(F)(F)F)c1)NCCCc1ccccc1
inactive: Potency [2] > 46 µM | Potency [3] > 46 µM | outcome [4]
active: Potency [7] 3.98 µM | Potency [9] 5.01 µM | Potency [8] 0.0126 µM | Potency [6] 1.26 µM

C[N+]1(C)[C@@H]2CC(OC(=O)[C@@H](CO)c3ccccc3)C[C@@H]1[C@H]1O[C@H]12 (stereo partly drawn)
inactive: activity change, negative = inhibition [1] 0.541% [at 7.69 µM] | Potency [2] > 46 µM | Potency [3] > 9.22 µM | activity change, negative = inhibition [4] 0.144% [at 11.4 µM]

CCCCCC[C@H]1C(=O)O[C@@H](C)[C@H](NC(=O)c2cccc(NC=O)c2O)C(=O)O[C@@H](C)[C@@H]1OC(=O)CC(C)C
inactive: Potency [7] | Potency [2] > 46 µM | Potency [3] > 46 µM | outcome [4] | Potency [8] | Potency [6]

C[C@@]12CC[C@H](O)C[C@@H]1CC[C@H]1[C@H]2C[C@@H](O)[C@]2(C)[C@@H](C3=CC(=O)OC3)CC[C@@]12O
inactive: Potency [7] | Potency [2] > 46 µM | Potency [3] > 46 µM | outcome [4] | Potency [8] | Potency [6]

C[C@@H](CO)NC(=O)[C@H]1C=C2c3cccc4[nH]cc(c34)C[C@H]2N(C)C1
inactive: Potency [2] > 46 µM | Potency [3] > 46 µM | outcome [4] | outcome [5] | Potency [6]
active: Potency [7] 31.6 µM | Potency [8] 12.6 µM

COc1ccc2[nH]c3c(c2c1)CCN=C3C
active: Potency [8] 0.631 µM
inactive: activity change, negative = inhibition [1] -4.7% | Potency [3] > 20.6 µM | outcome [5]

Nc1c(C(=O)NCc2ccco2)c2nc3ccccc3nc2n1CCN1CCCCC1
inactive: activity change, negative = inhibition [1] 29.1% | Potency [2] > 20.6 µM

CCCc1cc2c(n1Cc1cccc(Cl)c1)C(C)C1CN(C(=O)c3ccccc3)C(C)(C(=O)OC)C21 (stereo not drawn)
active: Potency [7] 31.6 µM | Potency [9] 5.01 µM
inactive: outcome [4] | outcome [5]

O=[N+]([O-])c1ccccc1Cl
inactive: Potency [10] > 92 µM | Potency [11] > 92 µM | Potency [12] > 92 µM | Potency [13] > 92 µM | activation [14] -0.478% and -0.511%

C(=NC1CCCCC1)=NC1CCCCC1
inactive: Potency [10] > 92 µM | Potency [12] > 92 µM | outcome [4] | Potency [15] | Potency [16] | outcome [17] | outcome [18] | Potency [9] | Potency [19] | Potency [20] | activation [14] 2.78% and 1.69%

CCCc1cc2c(n1Cc1ccc(C)cc1)C(C)C1CN(C(=O)c3ccccc3)C(C)(C(=O)OC)C21 (stereo not drawn)
inactive: outcome [4]
active: Potency [7] 7.94 µM | Potency [9] 3.16 µM

Oc1c(Cl)cc(Cl)cc1Cl
inactive: Potency [10] > 92 µM | Potency [12] > 92 µM | Potency [13] > 92 µM | activation [14] 0.15% and 1.58%

O=C(CCl)c1ccccc1
active: Potency [10] 39.2 µM | Potency [11] 9.5 µM | Potency [13] 15.4 µM | activity change, negative = cytotoxicity [16] -109% | Potency [20] 10 µM
inactive: outcome [17] | outcome [18] | Potency [9] | Potency [19] | activation [14] -0.199% and 2.38%

O=C(O)[C@H]1C[C@@H]1[C@H](NP(=O)(c1ccccc1)c1ccccc1)c1ccccc1
inactive: Potency [7] | outcome [4] | outcome [5]
